Rows were chosen to be rich in hits. Some 15% of all compounds tested hit in one or more screens of this group.
Sm TGR inh = qHTS Assay for the Inhibitors of Schistosoma Mansoni Peroxiredoxins; Schistosoma mansoni thioredoxin glutathione reductase (TGR), Q962Y6; purified TGR, DTNB reduction, TNB absorbance 405 nm; Potency, µM (highest dose often 114 µM), without a hit: top-dose activity change, negative = inhibition, most hits filed as inhibitors; 3% of 360,000 active; AID 485364, 2010; also: potency is read from the fitted curve at half-maximal effect; % is scaled to controls: 0 for no effect and ±100 for the full control effect; nearly all actives have a fitted effect of over 60% in size
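TGR 20 nM + NADPH 100 uM (dispensed conc.), cpd preinc 15 min RT; start with NADPH (500 uM addition) then DTNB (15 mM addition). Kinetic TNB absorbance, 405 nm filter. Four-parameter Hill fit across titration.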
HCV inhibitor = qHTS Assay for Inhibitors of Hepatitis C Virus (HCV); Huh7.5.1 HCVcc-Cre infection, luciferase reporter, 44 h; Potency, µM (top dose mostly 41.8 µM), inactives show at the top dose activity change, negative = inhibition, most hits filed as inhibitors; 3.4% of 340,000 active; also: potency is read from the fitted curve at half-maximal effect; % is scaled to controls: 0 for no effect and ±100 for the full control effect
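Antiviral activity was scored by luciferase reporter output from cells infected with HCVcc-Cre (~0.5 moi) in presence of compound, 44 h infection period, cells seeded 1,000/well 4 h prior.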
Pf growth 48h = Primary qHTS for delayed death inhibitors of the malarial parasite plastid, 48 hour incubation | P. falciparum luciferase growth in erythrocytes, 48 h | Potency, µM (doses to about 28.7 µM), for inactives: at the highest dose activity change, negative = inhibition, hits mostly inhibitors | 5.9% of 310,000 active | AID 504832, 2011; also: potency is read from the fitted curve at half-maximal effect; % is scaled to controls: 0 for no effect and ±100 for the full control effect
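Cell-based growth assay: transgenic P. falciparum expressing firefly luciferase, cultured in red cells within RPMI 1640 containing 0.5% w/v Albumax, 24 mM bicarbonate and gentamycin. A drop in luciferase activity indicates inhibition.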
Pf growth 96h = Primary qHTS for delayed death inhibitors of the malarial parasite plastid, 96 hour incubation | 6.9% of 320,000 active | Potency, µM (highest dose often 28.7 µM), inactives show at the top dose activity change, negative = inhibition, most hits filed as inhibitors | P. falciparum luciferase reporter growth, 96 h; also: potency is read from the fitted curve at half-maximal effect; % is scaled to controls: 0 for no effect and ±100 for the full control effect
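Plates of compound plus infected erythrocytes (2% hematocrit, 0.05% parasitemia final) incubate 96 hours, 37 C, 5% CO2. Detection reagent added; reduced luminescence from the parasites' luciferase reporter flags inhibition.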
HCMV antiviral = qHTS Assay for inhibitors of the human cytomegalovirus (HCMV) | HFF cells, HCMV-luciferase reporter, 72 h; hits give low values | 4.5% of 410,000 active | AID 1259415, 2018 | activity change, negative = inhibition, % at 57.5 µM; in the data active = activity change below about -60%; inconclusive = no clear call, values can overlap the other calls; inactive = above about -39%; also: % is scaled to controls: 0 for no effect and ±100 for the full control effect
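Two compound doses tested in HFFs infected with HCMV-luciferase, MOI 1 PFU/cell, 72 h at 37C. Lysate luminescence read with OneGlo; data normalized against buffer-only and 10uM Salinomycin inhibitor controls.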
SARS PLP yeast = qHTS of Yeast-based Assay for SARS-CoV PLP. S. cerevisiae expressing SARS-CoV PLpro, growth rescue. Potency, µM (doses to about 32.9 µM), for inactives: top-dose activity, positive = growth rescue, actives largely listed as activators. 0.19% of 330,000 active. AID 485353, 2010; calls by dose curve; also: potency is read from the fitted curve at half-maximal effect; 0% is about no effect; nearly all actives have a fitted effect of over 55% in size
Starred values were filed as active, the others as inactive; [ ] = remark or other dose. Unless noted, calls follow the shape of the dose curve; as a rule, active = well fitted curve in the direction sought with a large enough effect; inconclusive = small, poorly fitted or top-dose-only effect, or another doubt; inactive = no such curve, though single readings can be large; an effect the other way counts as inactive or inconclusive.

What do the screens show for `COc1ccc(N2CCN(C(=O)CSc3nc4nc(C)cc(C)n4n3)CC2)cc1`?
Sm TGR inh: -1%; HCV inhibitor: 1%; Pf growth 48h: inconclusive; Pf growth 96h: 13µM*; HCMV antiviral: -29; SARS PLP yeast: -1%

How did Cc1cc(C)nc(N2CCC(C(=O)NCc3cccs3)CC2)n1 do in these assays?
Sm TGR inh: 0%; Pf growth 48h: 9%; HCMV antiviral: -93*; SARS PLP yeast: -2%

What do the screens show for `Cc1cccc(Cn2c(CN3CCC(C(=O)NCCc4ccccc4)CC3)cc3ccccc32)c1`?
Sm TGR inh: 2%; HCMV antiviral: 14

What do the screens show for `CCOc1ccc(NCc2cccn2-c2nnc(N3CCC(C(=O)NCc4cccc(OC)c4)CC3)s2)cc1`?
Sm TGR inh: 10%; HCMV antiviral: -84*

How did CC(=O)c1c(C)n(-c2ccc(C)cc2)c2ccc(OC(=O)COc3ccccc3)cc12 do in these assays?
Sm TGR inh: -3%; HCMV antiviral: inconclusive

How did Cc1cccn2c(=O)c3cc(C(N)=S)c(=N)n(CCCOC(C)C)c3nc12 do in these assays?
Sm TGR inh: inconclusive; HCV inhibitor: 11µM*; Pf growth 96h: inconclusive; HCMV antiviral: inconclusive; SARS PLP yeast: 11%

What do the screens show for `c1cc2c3c(cccc3c1)NC1(CCC3(CC1)Nc1cccc4cccc(c14)N3)N2`?
Sm TGR inh: inconclusive; HCV inhibitor: inconclusive; Pf growth 48h: 9.3µM*; Pf growth 96h: 6.6µM*; HCMV antiviral: inconclusive; SARS PLP yeast: -5%

Results for Cc1ccc(Nc2n[nH]c(=S)s2)cc1 ?
HCMV antiviral: 19

What do the screens show for `CSc1ccc(S(=O)(=O)N2CCC(C(=O)Nc3cccnc3)CC2)cc1`?
Sm TGR inh: 4%; HCV inhibitor: 8%; Pf growth 48h: -22%; Pf growth 96h: -12%; HCMV antiviral: -17; SARS PLP yeast: -2%

Results for Cc1cc(C)c(C(O)c2ncc(-c3ccccc3Cl)[nH]2)c(C)c1 (stereo unspecified) ?
HCMV antiviral: -2

What do the screens show for `COCCCN(C(=O)Nc1ccc(C)c(C)c1)C(C)c1ccccn1` (stereo unspecified)?
Sm TGR inh: 14%; HCV inhibitor: -10%; Pf growth 96h: 13µM*; HCMV antiviral: 18; SARS PLP yeast: 1%

How did Cc1cccc(NC(c2ccccc2F)c2ccc3ccc(C)nc3c2O)n1 (stereo unspecified) do in these assays?
Sm TGR inh: 5µM*; HCMV antiviral: -18

What do the screens show for `CCOc1ccc2[nH]c(=O)c(CN(CCN3CCCC3)C(=S)Nc3ccccc3OCC)cc2c1`?
Sm TGR inh: -12%; HCV inhibitor: inconclusive; Pf growth 48h: 6.6µM*; Pf growth 96h: inconclusive; HCMV antiviral: -64*; SARS PLP yeast: 0%

Results for O=C(c1ccccc1F)N1N=C(C(F)(F)F)CC1(O)c1ccccc1 (stereo unspecified) ?
HCMV antiviral: 56

How did CC(Oc1ccccc1)C(=O)Nc1nc(-c2ccncc2)cs1 (stereo unspecified) do in these assays?
Sm TGR inh: -11%; HCV inhibitor: 3%; Pf growth 48h: -27%; Pf growth 96h: -31%; HCMV antiviral: -19; SARS PLP yeast: -5%

How did Cc1noc(C)c1COc1ccc(C(=O)OCC(=O)N2c3ccccc3NC(=O)C2(C)C)cc1 do in these assays?
Sm TGR inh: -13%; HCV inhibitor: -30%; Pf growth 96h: inconclusive; HCMV antiviral: 7; SARS PLP yeast: 0%

How did C/C(=C\c1ccc(N(C)C)cc1)[N+](=O)[O-] do in these assays?
Sm TGR inh: 0%; HCV inhibitor: inconclusive; Pf growth 48h: inconclusive; Pf growth 96h: inconclusive; HCMV antiviral: -102*; SARS PLP yeast: -19%

What do the screens show for `COc1ccccc1C(=O)NC(=O)Nc1ccc(-c2cc(C(F)(F)F)nn2-c2ccccc2)cc1`?
Sm TGR inh: 4%; HCMV antiviral: -36

Results for O=C(NC1CCCCC1)c1ccc(CSc2nc3ccncc3n2Cc2ccc(F)cc2)cc1 ?
Sm TGR inh: -12%; HCMV antiviral: -28

What do the screens show for `Cc1ccc(S(=O)(=O)N2Cc3ccccc3CC2C(=O)NC(C)(C)C)cc1` (stereo unspecified)?
Sm TGR inh: -21%; HCV inhibitor: -12%; Pf growth 48h: 2%; Pf growth 96h: 12µM*; HCMV antiviral: 0; SARS PLP yeast: -2%

How did CC(=O)c1ccccc1OCc1ccc(S(=O)(=O)Cc2ccccc2)cc1 do in these assays?
Sm TGR inh: -6%; HCV inhibitor: 10µM*; Pf growth 48h: 0%; Pf growth 96h: 35%; HCMV antiviral: -71*; SARS PLP yeast: -5%

Results for CCCS(=O)(=O)c1c(S(=O)(=O)CCC)c2cnccn2c1C(=O)c1ccc(CC)cc1 ?
Sm TGR inh: -3%; HCV inhibitor: -20%; Pf growth 48h: 3.3µM*; HCMV antiviral: -12; SARS PLP yeast: 6%

How did CC(=O)NC(c1ccco1)c1cc(Cl)c2ccc(Cl)nc2c1O (stereo unspecified) do in these assays?
Sm TGR inh: inconclusive; Pf growth 48h: -15%; Pf growth 96h: 1%; HCMV antiviral: -29; SARS PLP yeast: -4%

How did O=C(COC(=O)Cc1ccc(Br)cc1)Nc1ccc(Cl)cn1 do in these assays?
HCV inhibitor: -2%; HCMV antiviral: -8; SARS PLP yeast: -2%

How did O=C(Nc1ccccc1C(=O)N1CCOCC1)C1CCCO1 (stereo unspecified) do in these assays?
Sm TGR inh: 1%; HCV inhibitor: 7%; Pf growth 48h: -4%; HCMV antiviral: 25; SARS PLP yeast: 0%

Results for COc1ccc(-c2nc(SC)n(C)c(=O)c2C#N)cc1OC ?
Sm TGR inh: 7%; HCV inhibitor: 14%; Pf growth 48h: -21%; Pf growth 96h: inconclusive; HCMV antiviral: -61*; SARS PLP yeast: 5%

How did O=C(NCC1CCCCC1)C1(CC2CC(c3cccc(Br)c3)=NO2)CCNCC1 (stereo unspecified) do in these assays?
Sm TGR inh: 45µM*; HCV inhibitor: inconclusive; Pf growth 48h: -64%; Pf growth 96h: inconclusive; HCMV antiviral: -27; SARS PLP yeast: 9%
